Screens (PubChem BioAssay)
HCMV antiviral: qHTS Assay for inhibitors of the human cytomegalovirus (HCMV). HFF cells, HCMV-luciferase reporter, 72 h; hits give low values. 4.5% of 410,000 active. activity change, negative = inhibition, % at 57.5 µM. AID 1259415, 2018; in the data active = activity change below about -60%; inconclusive = no clear call, values can overlap the other calls; inactive = above about -39%; also: % is scaled to controls: 0 for no effect and ±100 for the full control effect
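Screen run at 2 compound doses on HFFs infected with reporter HCMV, MOI 1 PFU/cell. Luciferase activity from cell lysates at 72 h post infection gave inhibition relative to buffer-only and Salinomycin wells.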
HCV inh: qHTS Assay for Inhibitors of Hepatitis C Virus (HCV) | Potency, µM (doses to about 41.8 µM), for the others: at the highest dose activity change, negative = inhibition, actives largely listed as inhibitors | 3.4% of 340,000 active | Huh7.5.1 HCVcc-Cre infection, luciferase reporter, 44 h | AID 651820, 2012; also: potency is read from the fitted curve at half-maximal effect; % is scaled to controls: 0 for no effect and ±100 for the full control effect
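Compounds are dispensed onto cells plated 4 h earlier at 1,000 per well, with HCVcc-Cre virus (about 0.5 moi) added next. Following 44 h of culture, luminescent signal is measured for 15 sec after 15 min with substrate at room temperature.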
Vaccinia mCherry: qHTS for Stage-Specific Inhibitors of Vaccinia Orthopoxvirus: mCherry Reporter Primary qHTS; Vaccinia virus mCherry reporter infection, fluorescence; Potency, µM (doses to about 36.5 µM), without a hit: at the highest dose activity change, negative = inhibition, hits mostly inhibitors; 0.63% of 310,000 active; calls by dose curve; tested in A549 cells; also: potency is read from the fitted curve at half-maximal effect; % is scaled to controls: 0 for no effect and ±100 for the full control effect; nearly all actives have a fitted effect of over 35% in size
Giardia FBPA inh: qHTS Assay for Inhibitors of Fructose-1,6-bisphosphate Aldolase from Giardia Lamblia; 0.71% of 290,000 active; purified Giardia FBPA; AID 2451, 2010; Potency, µM (highest dose often 59.6 µM), inactives show at the top dose activity, negative = inhibition, most hits filed as inhibitors; also: potency is read from the fitted curve at half-maximal effect; % is scaled to controls: 0 for no effect and ±100 for the full control effect; nearly all actives have a fitted effect of over 55% in size
Target sequence (A8B2U2 whole entry, looked up): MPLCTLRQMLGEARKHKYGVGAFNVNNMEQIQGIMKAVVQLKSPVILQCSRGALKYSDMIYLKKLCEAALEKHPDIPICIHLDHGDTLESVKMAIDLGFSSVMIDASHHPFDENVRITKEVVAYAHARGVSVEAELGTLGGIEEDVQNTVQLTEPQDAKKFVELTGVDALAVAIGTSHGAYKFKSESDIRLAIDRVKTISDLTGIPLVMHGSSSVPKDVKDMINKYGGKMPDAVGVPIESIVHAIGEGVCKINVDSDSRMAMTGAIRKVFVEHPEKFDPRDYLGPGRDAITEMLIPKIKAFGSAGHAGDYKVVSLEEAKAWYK
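40 nM FBPA preincubated 10 min at RT with compound (up to 57.5 uM final), then substrate plus GAPDH/TPI/NAD/arsenate coupling and diaphorase/resazurin added. Fluorescence read after 20 min at RT, 525/598 nm.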
FMDV inh: High Throughput Screening for Foot and Mouth Disease Virus Antivirals; FMDV antiviral cell-based qHTS; Potency, µM (highest dose often 57.9 µM), without a hit: top-dose activity change, negative = inhibition, usual class: inhibitors; 1.2% of 410,000 active; AID 1159524, 2015; calls by dose curve; tested in HEK293T cells; also: read-out not given here; potency is read from the fitted curve at half-maximal effect; % is scaled to controls: 0 for no effect and ±100 for the full control effect; nearly all actives have a fitted effect of over 45% in size
Vaccinia Venus: qHTS for Stage-Specific Inhibitors of Vaccinia Orthopoxvirus: Venus Reporter Primary qHTS. Vaccinia virus Venus reporter expression, fluorescence. Potency, µM (series often up to 36.5 µM), without a hit: top-dose activity change, negative = inhibition, most hits filed as inhibitors. 0.46% of 330,000 active. AID 720580, 2013; calls by dose curve; tested in A549 cells; also: potency is read from the fitted curve at half-maximal effect; % is scaled to controls: 0 for no effect and ±100 for the full control effect; nearly all actives have a fitted effect of over 30% in size
HCV inh confirm: qHTS Assay for Inhibitors of Hepatitis C Virus (HCV): Confirmation Assay for Cherry-picked Compounds | 78% of 640 active | Potency, µM (titrated, usually from 41.8 µM), inactives show top-dose activity, negative = inhibition, most hits filed as inhibitors | shares compounds with HCV inh | HCVcc-Cre infectious virus cell assay, luciferase, inhibition; also: potency is read from the fitted curve at half-maximal effect; nearly all actives have a fitted effect of over 80% in size
HCV cytotox: qHTS Assay for Inhibitors of Hepatitis C Virus (HCV): Cytotoxicity Counterscreen for Cherry-picked Compounds | shares compounds with HCV inh | HCV host cell line cytotoxicity counterscreen | Potency, µM (top dose mostly 41.8 µM), for the others: at the top dose activity change, negative = cytotoxicity, usual class: inhibitors | 22% of 640 active | AID 720576, 2013;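 also: potency is read from the fitted curve at half-maximal effect; 44 h compound exposure; % is scaled to controls: 0 for no effect and ±100 for the full control effect; nearly all actives have a fitted effect of over 55% in size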
Active calls of the source: *; i = inactive; ? = inconclusive; / = no result given; [ ] = another dose, or the depositor's remark. A selection: hits, their analogues and other compounds. The true share with any hit is near 7.5%. Unless noted, calls follow the shape of the dose curve; as a rule, active = well fitted curve in the direction sought with a large enough effect; inconclusive = small, poorly fitted or top-dose-only effect, or another doubt; inactive = no such curve, though single readings can be large; an effect the other way counts as inactive or inconclusive.

SMILES	HCMV antiviral	HCV inh	Vaccinia mCherry	Giardia FBPA inh	FMDV inh	Vaccinia Venus	HCV inh confirm	HCV cytotox
CCOC(=O)N1CCN(C(=O)CSCC(=O)Nc2nc(-c3ccc4c(c3)OCO4)cs2)CC1	/	?	/	-5%	?	/	16µM*	-24%
Cc1ccc(S(=O)(=O)N2CCN(c3nc(-c4cncs4)nc4ccccc34)CC2)cc1	/	/	-15%	/	/	-12%	/	/
CN1CCC(=O)N(C(CSc2ccc(Br)cc2)c2ccccc2)CC1 (centres undefined)	/	/	/	7%	/	/	/	/
O=C(C#Cc1cccc([N+](=O)[O-])c1)c1ccccc1	/	/	/	-1%	/	/	/	/
O=C(NC(Nc1ncc(S(=O)(=O)c2ccc([N+](=O)[O-])cc2)s1)(C(F)(F)F)C(F)(F)F)c1ccc(Cl)cc1	-96*	4.5µM*	18µM*	9%	?	?	4.4µM*	7.9µM*
COc1cccc(NC(=O)c2oc3ccccc3c2NC(=O)C2CC2)c1	-17	?	-12%	/	-22%	-6%	?	23%
Cc1ccc(CN(Cc2cc3cc4c(cc3[nH]c2=O)OCCO4)Cc2nnnn2Cc2ccco2)cc1	-34	?	/	?	-14%	/	/	/
CCN1CCN(c2ccc(NC(=O)c3cccc(OCc4ccccc4)c3)cc2)CC1	-15	4.5µM*	?	-1%	-5%	?	8.9µM*	7%
Cc1ccc(N(C(=O)CCl)C(C(=O)NC2CCCCC2)c2cccnc2)cc1C (centres undefined)	-99*	0.89µM*	?	5%	7.9µM*	7.1µM*	0.5µM*	0.4µM*
COc1ccc(CN2CCC(N(CCc3ccccc3)Cc3ccccc3)CC2)c(OC)c1	-99*	2.5µM*	-17%	?	18µM*	-23%	7µM*	?
O=C(Cn1c(=O)nc(-c2ccccc2)c2ccccc21)NCc1ccccc1Cl	92	/	i	/	0%	-17%	/	/
COc1ccccc1NC(=O)c1ccc(NC(=O)c2cc3c(s2)CCC3)cc1	-24	8.9µM*	-12%	-3%	?	-28%	8.9µM*	17%
COc1ccccc1NC(=O)c1ccc(SCC(=O)NCc2ccccc2Cl)c([N+](=O)[O-])c1	-4	?	i	2%	-14%	-17%	?	43%
CS(=O)(=O)N1CCN(c2ccc(NC(=S)NC(=O)c3cccs3)cc2)CC1	-31	-27%	/	15%	-7%	/	/	/
Cc1cc(/C=C(\C#N)C(=O)Nc2ccccc2)c(C)n1-c1ccc2c(c1)OCO2	-26	?	?	-15%	-7%	?	18µM*	-13%
Cc1cnc(NC(=O)C2CC(=O)N(c3cccc(Cl)c3)C2)s1 (centres undefined)	-99*	3.2µM*	/	-5%	-13%	/	8.9µM*	3.5µM*
CC(Oc1ccc(Cl)cc1Cl)c1nc(-c2ccc(NC(=O)c3ccncc3)cc2)no1 (centres undefined)	-101*	2.8µM*	/	-5%	16µM*	/	7µM*	11µM*
Cc1ccc(S(=O)(=O)N2CCN(C(=O)COC(=O)c3ccc(O)cc3)CC2)c(C)c1	12	-15%	-20%	/	-21%	-18%	/	/
COCCCNC1=C(C#N)C(=O)NC(c2cccc([N+](=O)[O-])c2)S1 (centres undefined)	-30	/	-14%	/	?	-13%	/	/
CCC(=O)Nc1ccc2c(c1)nc(CN1CCCCC1)n2C	-23	8%	-13%	-6%	6%	-14%	/	/
COc1ccc(-c2cnc(C(O)c3ccccc3)[nH]2)cc1 (centres undefined)	2	/	11%	/	53%	2%	/	/
O=C(Cn1ccn(-c2ccc(F)cc2)c(=O)c1=O)Nc1ccccc1C(F)(F)F	-30	/	-10%	/	20%	-11%	/	/
COc1cc2c(cc1OC)C(C)N(C(=O)[C@@H](NC(=O)c1ccccc1)C(C)C)CC2 (some centres undefined)	?	1.4µM*	16%	-1%	-19%	-11%	?	6%
Cc1nc2ccc(C(=O)NCCCN3CCCC3=O)cn2c1N(C)C(=O)CCc1ccccc1	4	/	4%	/	-12%	-2%	/	/
Cc1ccc(-n2c(SCC(=O)N(C)C)nnc2-c2ccco2)cc1	-10	-8%	/	-1%	2%	/	/	/
SMILES	HCMV antiviral	HCV inh	Vaccinia mCherry	Giardia FBPA inh	FMDV inh	Vaccinia Venus	HCV inh confirm	HCV cytotox
COc1ccc(NC(=O)c2cc(-c3cc(C)cc(C)c3O)n[nH]2)cc1Cl	-40	8.9µM*	/	-1%	?	/	14µM*	?
CNC(=S)N/N=C/c1ccc(-c2cccc(C(=O)O)c2)o1	0	5%	-2%	?	14%	-7%	/	/
c1ccc2c(N3CCCCCC3)nc(-c3ccncc3)nc2c1	?	8.9µM*	-29%	-1%	?	-25%	0.01µM*	18%
O=C(Nc1nnc(Cc2ccc(Cl)cc2)s1)C1CCN(C(=O)c2ccco2)CC1	/	/	-4%	/	/	-21%	/	/
CCOC(=O)c1ccccc1NC(=O)Nc1ccc(OC)c(OC)c1	17	7%	/	3%	-9%	/	/	/
COc1cc(/C=N/NC(=O)c2ccc(CN3C(=O)c4cccc5cccc3c45)cc2)cc(OC)c1O	-33	?	/	-24%	-25%	/	?	-9%
COC(=O)c1sc(NC(=O)/C=C/c2ccccc2Cl)nc1C	4	5.6µM*	i	3%	14%	-13%	?	1%
COc1ccc(Nc2cc(C)nc(NCc3ccccc3)n2)cc1	?	?	-7%[7.34 µM]	-3%	?	-9%[7.34 µM]	/	/
Cc1cccc(OCC(=O)Nc2ccc3c(c2)OCCO3)c1	17	?	-23%	-1%	33%	-7%	/	/
C=CCC(O)(C#Cc1ccccc1)c1ccccc1 (centres undefined)	/	/	/	10%	/	/	/	/
